Laboratory results from PubChem BioAssay AID1159580 (chemical genetic matrix, 2015).
About 2,000 (36%) of roughly 5,500 compounds were called active. Another 18% or so got no clear call; they are omitted. Rule as the data show it: active = normalized growth mostly below about 0.91 (no sharp cut-off); inconclusive = no clear call, values can overlap the other calls; inactive = mostly above about 0.92. The list shows a part of the results.

Test: chemical genetic growth profiling, strain panel (AID 1159580);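 also: tested at 20 µM; growth read once vehicle control cultures reached saturation at 30 °C; 1 = growth at the plate median or of vehicle wells; lower values mean less growth of the strain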
Details: S. cerevisiae deletion strains, growth OD

Measured: normalized growth

O=C(O)c1ccccc1Nc1cccc(OCc2ccc3ccccc3n2)c1
inactive: locus YAL013W, strain DEP1, stronger effect = lower value 0.996 | locus YAL040C, strain CLN3, stronger effect = lower value 0.932 | locus YCL061C, strain MRC1 (second series), stronger effect = lower value 0.997 | locus YDR150W, strain NUM1, stronger effect = lower value 1 | locus YDR363W, strain ESC2, stronger effect = lower value 1 | locus YER002W, strain NOP16, stronger effect = lower value 1.01 | locus YGR078C, strain PAC10, stronger effect = lower value 0.967 | locus YHR030C, strain SLT2, stronger effect = lower value 1.03 | locus YHR079C, strain IRE1, stronger effect = lower value 1.03 | locus YJL095W, strain BCK1, stronger effect = lower value 1.05 | locus YJR066W, strain TOR1, stronger effect = lower value 0.968 | locus YJR075W, strain HOC1, stronger effect = lower value 1.01 | locus YLR113W, strain HOG1, stronger effect = lower value 1.01 | locus YMR263W, strain SAP30, stronger effect = lower value 0.999 | locus YMR307W, strain GAS1, stronger effect = lower value 1.04 | locus YNL128W, strain TEP1, stronger effect = lower value 0.957 | locus YNL153C, strain GIM3, stronger effect = lower value 1.04 | locus YNL175C, strain NOP13, stronger effect = lower value 0.94 | locus YNL183C, strain NPR1, stronger effect = lower value 0.981 | locus YNL197C, strain WHI3, stronger effect = lower value 0.934 | locus YNL224C, strain SQS1, stronger effect = lower value 0.95 | locus YNL322C, strain KRE1, stronger effect = lower value 1.02 | locus YOR083W, strain WHI5 (second series), stronger effect = lower value 0.959 | locus YOR231W, strain MKK1, stronger effect = lower value 1.02 | locus YPL241C, strain CIN2, stronger effect = lower value 0.989 | locus YPL256C, strain CLN2, stronger effect = lower value 1.02
